Several values for one entry are separate records, joined by “and”; a condition that tells them apart may be missing. Equal values may be shown once. Inconclusive results are not listed. Entries that show only a call come without a potency. Activity calls are given as the source filed them. Unless noted, the call rests on the fitted dose curve; in most records, active means well fitted curve in the direction sought with a large enough effect; inconclusive means small, poorly fitted or top-dose-only effect, or another doubt; inactive means no such curve, though single readings can be large; an effect the other way counts as inactive or inconclusive.
Tests used:
[1] = MultiTox-Fluor Cytotoxicity Assay - LYMP1-001 - Dead Cells (AID 946); further: potency means the concentration at half of the fitted maximal effect
How it was run: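 AC50 from Hill fit of concentration-response; data normalized to DMSO (basal) and 15 uM tetraoctylammonium bromide (100%). LYMP1-001 lymphoblastoid cells, 2500/well, 16 hr compound at 37 C; dead-cell protease fluorescence, Ex/Em 485/520.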

[2] = MultiTox-Fluor Cytotoxicity Assay - LYMP1-001 - Live Cells (AID 947)
[3] = Cell Viability - LYMP1-002 - Assay at 16 hr (AID 948)
How it was run: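 LYMP1-002 human lymphoblastoid cells, 2500/well; 5 hr 37 C; cpd 16 hr 37 C; CellTiter-Glo 30 min RT; luminescence (ATP). Concentration-response, Hill-fit AC50. Pos ctrl tetraoctylammonium bromide.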

[4] = molecular target: Pyruvate kinase PKM (Homo sapiens) (UniProt P14618); assay: qHTS Assay for Activators of Human Muscle Pyruvate Kinase (AID 954; active means well fitted curve in the direction sought with a large enough effect, not every such curve was filed as active)
Sequence of Pyruvate kinase PKM (Homo sapiens) (P14618 whole entry, looked up): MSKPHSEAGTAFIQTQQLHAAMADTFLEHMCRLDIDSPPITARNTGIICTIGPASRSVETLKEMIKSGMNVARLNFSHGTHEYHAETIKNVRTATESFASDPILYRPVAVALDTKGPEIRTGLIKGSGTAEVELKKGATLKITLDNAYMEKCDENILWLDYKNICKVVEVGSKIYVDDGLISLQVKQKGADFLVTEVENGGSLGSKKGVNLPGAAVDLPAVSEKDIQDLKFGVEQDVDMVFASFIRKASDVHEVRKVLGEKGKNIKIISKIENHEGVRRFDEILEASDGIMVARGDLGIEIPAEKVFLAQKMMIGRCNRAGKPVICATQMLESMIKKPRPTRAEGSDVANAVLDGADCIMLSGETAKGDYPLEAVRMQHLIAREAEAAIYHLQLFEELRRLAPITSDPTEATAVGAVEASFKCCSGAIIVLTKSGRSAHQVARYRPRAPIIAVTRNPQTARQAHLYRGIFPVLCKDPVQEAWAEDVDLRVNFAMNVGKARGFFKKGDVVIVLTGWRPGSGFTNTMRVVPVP
How it was run: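 A coupled luminescent readout tracked ATP made from ADP by purified PKM2. Final conditions included 0.1 nM enzyme, PEP and ADP at 0.5 and 0.1 mM, pH 7.2 imidazole buffer with BSA, and a one-hour room-temperature reaction.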

[5] = MultiTox-Fluor Cytotoxicity Assay - LYMP1-002 - Live Cells (AID 955);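 further: cells exposed to compound for 16 hours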
How it was run: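 After 16 h compound exposure at 37 C, live LYMP1-002 lymphoblastoid cells (2500/well) were quantified by cleavage of cell-permeant GF-AFC substrate, read at 405/510 nm after 60 min. Concentration-response fitted with Hill equation for AC50.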

[6] = MultiTox-Fluor Cytotoxicity Assay - LYMP1-002 - Dead Cells (AID 960); further: nearly all actives have a fitted effect of over 60% in size; further: potency means the concentration at half of the fitted maximal effect
How it was run: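 Dead-cell fluorescence (Ex/Em 485/520) after 16 h compound exposure at 37 C of LYMP1-002 lymphoblastoid cells in complete medium; AC50 by Hill equation, with data scaled between DMSO and 15 uM tetraoctylammonium bromide.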

[7] = MultiTox-Fluor Cytotoxicity Assay - LYMP1-003 - Dead Cells (AID 961); further: nearly all actives have a fitted effect of over 70% in size
How it was run: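 Human lymphoblastoid LYMP1-003 cells (2500/well) were treated with compounds for 16 hr at 37 C in complete medium. Dead-cell protease release was read by bis-AAF-R110 fluorescence (Ex/Em 485/520). AC50 came from Hill fits, normalized to DMSO and 15 uM tetraoctylammonium bromide.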

[8] = MultiTox-Fluor Cytotoxicity Assay - LYMP1-003 - Live Cells (AID 962);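 further: cells exposed to compound for 16 hours at 37 °C; cytotoxic hits lower the live-cell protease signal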
How it was run: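 Live-cell protease activity (GF-AFC substrate, 405/510 nm, 60 min at room temperature) after 16 h, 37 C compound exposure of human lymphoblastoid LYMP1-003 cells; concentration-response fitted to the Hill equation for AC50.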

[9] = Cell Viability - LYMP1-003 - Assay at 24 hr (AID 963)
How it was run: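 Concentration-response qHTS: ATP loss measured by CellTiter-Glo luminescence after 24 h compound exposure at 37 C. Cells were LYMP1-003 human lymphoblastoid, 2500 per well. AC50 derived via standard Hill equation modeling.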

[10] = Cell Viability - LYMP1-003 - Assay at 40 hr (AID 964); further: nearly all actives have a fitted effect of over 60% in size; further: potency means the concentration at half of the fitted maximal effect
How it was run: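 Viability is taken as cellular ATP, read by CellTiter-Glo luminescence after 40 h of compound exposure at 37 C. Cells: human lymphoblastoid line LYMP1-003 at 2500/well; AC50 values derived by Hill-equation fitting of concentration-response data.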

[11] = Cell Viability - LYMP2-003 (AID 965);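 further: cells exposed to compounds for 24 h before reading; nearly all actives have a fitted effect of over 50% in size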
How it was run: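 CellTiter-Glo luminescence (cellular ATP) after 24 h compound exposure at 37 C in complete medium; 2500 cells/well, 5 h settling beforehand. Concentration-response fitted to standard Hill equation for AC50. Tetraoctylammonium bromide served as positive control.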

[12] = Cell Viability - LYMP2-004 (AID 966); further: nearly all actives have a fitted effect of over 65% in size
How it was run: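 AC50 values come from Hill modelling of concentration-dependent loss of intracellular ATP, measured by CellTiter-Glo luminescence. Human LYMP2-004 lymphoblastoid cells (2500/well) were exposed to compound for 24 h at 37 C.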

[13] = Cell Viability - LYMP2-005 (AID 967); further: series mostly up to about 92 µM
How it was run: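 Steps: seed 2500 LYMP2-005 cells/well, incubate 5 h at 37 C, add compound, incubate 24 h at 37 C, add CellTiter-Glo, wait 30 min at RT, read luminescence. Concentration-response data fitted to Hill equation for AC50.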

[14] = Cell Viability - LYMP2-009 (AID 968); further: series mostly up to about 92 µM; nearly all actives have a fitted effect of over 55% in size
[15] = Cell Viability - LYMP2-011 (AID 969); further: nearly all actives have a fitted effect of over 60% in size
How it was run: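 Cytotoxicity qHTS with ATP content as read-out: lymphoblastoid cells (2500/well) exposed to compound for 24 h at 37 C, then luciferase luminescence measured. Concentration-response data fitted with the standard Hill equation to give AC50.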

[16] = Cell Viability - LYMP2-013 (AID 970); further: series mostly up to about 92 µM; nearly all actives have a fitted effect of over 55% in size
How it was run: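 qHTS cytotoxicity: ATP-dependent luminescence (CellTiter-Glo, 30 min room temperature) read after 24 h compound exposure at 37 C of 2500 LYMP2-013 lymphoblastoid cells per well. Concentration-response fitted with Hill equation to give AC50.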

[17] = Cell Viability - LYMP2-015 (AID 971); further: nearly all actives have a fitted effect of over 55% in size
How it was run: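 Cytotoxicity readout: decrease in intracellular ATP (CellTiter-Glo luminescence) in 2500 LYMP2-015 lymphoblastoid cells/well after 24 h compound exposure at 37 C. Concentration-response data fitted with the standard Hill equation to give AC50.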

[18] = Cell Viability - LYMP2-017 (AID 972); further: series mostly up to about 92 µM; nearly all actives have a fitted effect of over 55% in size
How it was run: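 CellTiter-Glo luminescence (cellular ATP, 30 min RT) measured cytotoxicity after 24 hr compound treatment at 37 C. Cells were a human lymphoblastoid line, LYMP2-017, plated at 2500/well and incubated 5 hr first; concentration-response fitted with Hill equation for AC50.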

Row | Compound | Potency [1] | outcome [2] | outcome [3] | outcome [4] | outcome [5] | Potency [6] | outcome [7] | outcome [8] | outcome [9] | Potency [10] | outcome [11] | outcome [12] | outcome [13] | outcome [14] | outcome [15] | outcome [16] | outcome [17] | outcome [18]
1 | COc1ccc2[nH]cc(CCNC(C)=O)c2c1 | inactive | inactive | inactive | inactive | inactive | inactive | inactive | inactive | inactive | inactive | inactive | inactive | inactive | inactive | inactive | inactive | inactive | inactive
2 | Clc1ccc2c(c1)C(N1CCNCC1)=Nc1ccccc1O2 | – | – | – | inactive | – | – | – | – | – | – | – | – | – | – | – | – | – | –
3 | NCCS(=O)(=O)O | inactive | inactive | inactive | inactive | inactive | inactive | inactive | inactive | inactive | inactive | inactive | inactive | inactive | inactive | inactive | inactive | inactive | inactive
4 | N[C@@H](Cc1c[nH]c2ccc(O)cc12)C(=O)O | inactive | inactive | inactive | inactive | inactive | inactive | inactive | inactive | inactive | inactive | inactive | inactive | inactive | inactive | inactive | inactive | inactive | inactive
5 | O=c1[nH]cc(F)c(=O)[nH]1 | inactive | inactive | inactive | inactive | inactive | inactive | inactive | inactive | inactive | – | inactive | inactive | inactive | inactive | inactive | inactive | – | –
6 | NC(=O)NO | – | – | – | inactive | – | – | – | – | – | – | – | – | – | – | – | – | – | –
7 | COc1ccc(C2CNC(=O)C2)cc1OC1CCCC1 (stereo not given) | – | – | – | inactive | – | – | – | – | – | – | – | – | – | – | – | – | – | –
8 | CC(C)NCC(O)c1ccc(O)c(O)c1 (stereo not given) | inactive | inactive | inactive | – | inactive | inactive | inactive | inactive | inactive | – | inactive | inactive | inactive | inactive | inactive | inactive | inactive | inactive
9 | Nc1ccn([C@H]2CC[C@@H](CO)O2)c(=O)n1 | inactive | inactive | inactive | inactive | inactive | inactive | inactive | inactive | inactive | inactive | inactive | inactive | inactive | inactive | inactive | inactive | inactive | inactive
10 | Cn1c(=O)c2[nH]cnc2n(C)c1=O | inactive | inactive | inactive | inactive | inactive | inactive | inactive | inactive | inactive | inactive | inactive | inactive | inactive | inactive | inactive | inactive | inactive | inactive
11 | COc1nc(C)nc(Cl)c1NC1=NCCN1 | – | – | – | inactive | – | – | – | – | – | – | – | – | – | – | – | – | – | –
12 | CN(Cc1cnc2nc(N)nc(N)c2n1)c1ccc(C(=O)N[C@@H](CCC(=O)O)C(=O)O)cc1 | – | – | – | inactive | – | – | – | – | – | – | – | – | – | – | – | – | – | –
13 | Cc1cn([C@H]2C[C@H](N=[N+]=[N-])[C@@H](CO)O2)c(=O)[nH]c1=O | inactive | inactive | inactive | – | inactive | inactive | inactive | inactive | inactive | inactive | inactive | inactive | inactive | inactive | inactive | inactive | inactive | inactive
14 | Cn1c(=O)c2c(ncn2C)n(C)c1=O | inactive | inactive | inactive | inactive | inactive | inactive | inactive | inactive | inactive | inactive | inactive | inactive | inactive | inactive | inactive | inactive | inactive | inactive
15 | CN1C(C(=O)Nc2ccccn2)=C(O)c2ccccc2S1(=O)=O | – | – | – | inactive | – | – | – | – | – | – | – | – | – | – | – | – | – | –
16 | COc1cc2c(c(OC)c1OC)-c1ccc(OC)c(=O)cc1[C@@H](NC(C)=O)CC2 | 63.1 nM (active) and 100 nM (active) | – | – | inactive | – | 50.1 nM (active) | – | – | – | 20 nM (active) | – | inactive | – | – | – | inactive | – | –
17 | OCCN1CCN(CCCN2c3ccccc3Sc3ccc(C(F)(F)F)cc32)CC1 | – | – | – | inactive | – | – | – | – | – | – | – | – | – | – | – | – | – | –
18 | CCCCc1oc2ccccc2c1C(=O)c1cc(I)c(OCCN(CC)CC)c(I)c1 | – | – | – | inactive | – | – | – | – | – | – | – | – | – | – | – | – | – | –
